In the library only some 10% were active in any assay of this set; here they are far more common.
3T3 cytotox: NIH 3T3 cell cytotoxicity. NIH 3T3 viability, CellTiter-Glo ATP luminescence, 48-72 h. Potency, µM (top dose mostly 96.7 µM), without a hit: at the top dose activity change, negative = cytotoxicity, most hits filed as inhibitors. 94,000 compounds, 4.3% hits. AID 1345082; further: nearly all actives have a fitted effect of over 55% in size
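NIH 3T3 cells at 400 cells/well received 23 nL of compound by pintool and were incubated 48 or 72 h at 37 °C. Viability was read as ATP-coupled CellTiter-Glo luminescence.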
GPT2 inhibitor: inhibitors of human GPT2 alanine aminotransferase. Recombinant GPT2, coupled pyruvate oxidase/HRP Amplex Red fluorescence. 100,000 compounds, 0.25% hits. Potency, µM (doses to about 57.7 µM), for inactives: at the top dose activity change, negative = inhibition, most hits filed as inhibitors. Q8TD30. AID 1671188; further: nearly all actives have a fitted effect of over 60% in size
Target sequence (Q8TD30 whole entry, looked up): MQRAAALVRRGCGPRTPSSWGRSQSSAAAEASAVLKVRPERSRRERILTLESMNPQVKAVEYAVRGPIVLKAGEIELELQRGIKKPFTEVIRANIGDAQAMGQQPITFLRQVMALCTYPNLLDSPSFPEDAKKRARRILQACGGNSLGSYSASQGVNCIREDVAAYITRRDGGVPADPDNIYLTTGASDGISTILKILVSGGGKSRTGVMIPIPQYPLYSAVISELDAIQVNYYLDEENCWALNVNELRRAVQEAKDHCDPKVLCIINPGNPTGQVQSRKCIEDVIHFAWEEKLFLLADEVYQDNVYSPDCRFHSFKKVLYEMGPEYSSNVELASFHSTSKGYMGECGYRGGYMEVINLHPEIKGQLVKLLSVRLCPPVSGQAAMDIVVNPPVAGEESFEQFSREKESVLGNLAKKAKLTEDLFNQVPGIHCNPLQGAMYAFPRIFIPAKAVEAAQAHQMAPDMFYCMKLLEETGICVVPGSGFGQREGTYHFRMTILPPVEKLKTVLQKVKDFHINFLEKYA
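Inhibition is scored from Amplex Red fluorescence generated when pyruvate oxidase and HRP act on pyruvate released by GPT2. Reactions contain 10ng/uL enzyme, 250uM a-KG and 2mM L-alanine and run 30 min at room temperature.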
NPR1 antag: antagonists of human natriuretic peptide receptor Npr1 | HEK293 hNpr1 GloSensor cGMP, ANP-stimulated luminescence | Potency, µM (highest dose often 46.3 µM), for the others: at the highest dose activity change, negative = inhibition, actives largely listed as inhibitors | 76,000 compounds, 1.6% hits; calls by dose curve; further: nearly all actives have a fitted effect of over 60% in size
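HEK293 cells stably expressing human Npr1 and cGMP GloSensor pGS-40F, loaded 2 h with 2% GloSensor reagent, given compound 30 min at room temperature. Luminescence read before and 20 min after 0.1 nM hNppA.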
FLuc inh: inhibitors of firefly (Photinus pyralis) luciferase | purified P. pyralis luciferase, luminescence, biochemical | Potency, µM (highest dose often 115 µM), usual class: inhibitors | P08659 | 76,000 compounds, 2.5% hits | AID 1347043; further: nearly all actives have a fitted effect of over 65% in size
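FLuc 10nM, D-luciferin 10uM, ATP 10uM, Mg acetate 10mM, Tris acetate pH 7.5, Tween/BSA; cpd qHTS; enzyme added last; CCD luminescence.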
HEK293 tox: cytotoxic compounds in HEK 293 cells; 94,000 compounds, 6.6% hits; AID 1345083; HEK 293 viability, ATP luminescence (CellTiter-Glo), 48-72 h; Potency, µM (top dose mostly 115 µM), for inactives: at the top dose activity change, negative = cytotoxicity, usual class: inhibitors; further: nearly all actives have a fitted effect of over 60% in size
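ATP-coupled CellTiter-Glo luminescence served as viability read-out, recorded 10 min after reagent addition at room temperature. HEK 293 cells, 250 cells/well, had been incubated with pintool-transferred compound for 48 or 72 hr at 37 degree Celsius.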
Numbers without * were called inactive; i = inactive; ? = inconclusive; . = not tested or not shown; [ ] = another dose, or the depositor's remark. Unless noted, the call rests on the fitted dose curve; in most records, active means well fitted curve in the direction sought with a large enough effect; inconclusive means small, poorly fitted or top-dose-only effect, or another doubt; inactive means no such curve, though single readings can be large; an effect the other way counts as inactive or inconclusive. On the % scale 0 is the no-effect control and ±100 the full control effect; potency means the concentration at half of the fitted maximal effect.

SMILES	3T3 cytotox	GPT2 inhibitor	NPR1 antag	FLuc inh	HEK293 tox
CN1CCC(N[C@H]2C[C@@H](Cc3cc(CN(C)Cc4ccccc4)on3)C2(C)C)CC1	28µM*	2%[88.5 µM]	-18%[70.6 µM]	i	40µM*
Cc1ccc(-n2cc(CN3CCN4CCCC4C3)c(-c3cccc(C)c3)n2)cc1 (stereo not drawn)	25µM*	i	-3%	?	28µM*
CN(CC(=O)N1CCC(CCOc2ccc(F)cc2)C1)S(=O)(=O)c1ccc2c(c1)oc(=O)n2C (stereo not drawn)	?	i	?	i	35µM*
COc1ccc(-c2cc(N3CCC(NC(=O)COc4ccccc4C)CC3)n[nH]2)cc1	25µM*	?	?	i	?
O=c1c2nc(-c3cccnc3)ccc2ncn1-c1ccc(F)cc1F	?	i	0%[70.6 µM]	i	71µM*
O=C(Nc1cccc(F)c1)c1ccc(Cn2ccn3nc4c(c3c2=O)CCCC4)cc1	?	i	?	?	?
COc1ncccc1-c1ncc2c(n1)OCCN(c1ccccc1)C2=O	?	1%[88.5 µM]	-1%[70.6 µM]	i	0%[172 µM]
Cc1ccc(C(=O)N2CCc3[nH]nc(C(=O)NCCCc4ccccc4)c3C2)cc1F	?	-3%	.	.	?
CN(C)c1cccc(-c2cnc(Nc3cccnc3)c3c2CCO3)c1	50µM*	2%[88.5 µM]	?	40µM*	63µM*
O=C(c1ccc(F)c(F)c1)N1CCN(c2cc(-c3ccc(Cl)cc3)[nH]n2)CC1	35µM*	i	?	i	?
CC(C)C[C@@H]1N[C@H](C(=O)NC2CCC2)Cc2cn(Cc3nccn3C)c3cccc1c23	79µM*	?	-16%[70.6 µM]	i	?
CC1(Cc2ccc3c(c2)OCO3)CCCN(C(=O)c2cncc(Cl)c2)C1 (stereo not drawn)	?	-32%	-5%	i	32µM*
Cn1ncc2c(C(=O)NCC3CCCCCC3)cc(-c3ccccc3F)nc21	?	.	.	.	32µM*
O=C(NCCN1CCOCC1)c1ccc(-c2ccc(N3CCSCC3)nc2)cc1	-7%	-8%	-14%	?	?
COc1cc(-c2nc(-c3c(C)noc3C)cc3[nH]c(C)cc23)ccn1	?	-10%[88.5 µM]	-17%[70.6 µM]	i	89µM*
Cc1ccccc1N1CCN(C(=O)c2nnn3c2COC(c2ccc(Cl)cc2)C3)CC1 (stereo not drawn)	0%	i	4%	i	0%
COc1ccc(-c2cc3c(c(OC)c2)OCCNC3)nn1	-2%	i	15%	i	-1%
COc1cccc(N2C(=O)NC(=NC3CCCCC3)C23CCCN(Cc2ccc(N(C)C)cc2)C3)c1 (stereo not drawn)	28µM*	i	.	.	32µM*
Cc1noc(-c2nc(-c3cccc(Br)c3)no2)n1	0%	-9%	-15%	?	?
COc1ccc(NC(=O)c2cc(-c3ccc[nH]3)n[nH]2)cc1OC	-10%	i	-10%	?	-20%
O=C(NC1CCN(c2cc(-c3ccccc3)[nH]n2)CC1)c1ccsc1	-6%	1%	-19%	?	79µM*
CCc1cccc2c(C(CC(=O)N3CCCC3)c3cccc(Cl)c3)c[nH]c12 (stereo not drawn)	-24%	-3%	-2%	i	?
COCCNC(=O)c1nc(-c2ccccc2)c2ccccn12	?	-21%[88.5 µM]	7%[70.6 µM]	i	100µM*
CNC(=O)c1ccccc1Nc1nc(Nc2ccc3c(c2OC)CCCC(N2CCN(CCO)CC2)C3)ncc1Cl (stereo not drawn)	.	-6%	.	.	.
CC(C)CNC(=O)c1ccc2nnc(C3CC3)n2c1	-10%[138 µM]	-4%[88.5 µM]	.	.	i
SMILES	3T3 cytotox	GPT2 inhibitor	NPR1 antag	FLuc inh	HEK293 tox
CN(C(=O)c1cc(-c2cc(Cl)cc(Cl)c2)nc2c1cnn2C)c1ccccc1	?	.	.	.	40µM*
O=C(c1cccs1)N1CCC[C@H]1c1nc(-c2ccccc2)no1	-18%	4%	-15%	i	?
c1ccc(CC2=NOC3(CCN(CC4CCCCC4)CC3)C2)cc1	?	0%	.	.	?
c1ccc(C2(c3ccccc3)CCCN(Cc3cscn3)C2)cc1	?	-10%[11.5 µM]	-12%	i	40µM*
COc1ccc(-c2nc(-c3nnn4c3COC(c3ccc(C)cc3)C4)no2)c(OC)c1 (stereo not drawn)	i	-11%	-18%	i	-6%
O=[S+]1([O-])NCC2(CCN(CC3CCCCC3)CC2)Oc2ncccc21	i	1%	.	.	i
Cn1cc(CN[C@H]2C[C@H]3C(=O)NC[C@@H](CCC(=O)NCc4ccc(F)cc4)N3C2)c2ccccc21	-6%	i	9%	i	-16%
Cc1cccc(-c2cccc(CN3CCCC(C(=O)NC4CC4)C3)c2)c1 (stereo not drawn)	?	-2%[88.5 µM]	.	.	?
COc1ccc(C(=O)N2CCC3(CC2)Cc2ccccc2NC3=O)cc1	35µM*	i	-9%	i	22µM*
COc1ccccc1CN1CCc2nc(C(=O)N3CCOCC3)oc2CC1	?	i	-6%[70.6 µM]	i	100µM*
COc1ccc(CNC(=O)Cn2c(N3CCc4ccccc4C3)nc(C)cc2=O)cc1	?	4%	-10%	i	?
O=C(c1ccccc1F)N1CCC2(CC1)COc1ccccc1CN2	-2%[138 µM]	i	0%[70.6 µM]	i	i
Cc1cc2cc(-c3c(C)noc3C)nc(-c3cccc([S+](C)(=O)[O-])c3)c2o1	11µM*	-12%[88.5 µM]	-21%[70.6 µM]	i	?
Cc1nc(-c2ccc(Cl)cc2)n(Cc2ccccc2F)c(=O)c1CCO	?	3%	3%	i	45µM*
CCN1c2cc(C(=O)Nc3ccccc3C(=O)OC)ccc2C(=O)N2CCCCCC21 (stereo not drawn)	20µM*	1%	-2%	i	?
C=CCO[C@@H]1C[C@H]2C(=O)Nc3ccc(-c4ccc(F)cc4F)cc3C(=O)N2C1	50µM*	1%[88.5 µM]	-6%[70.6 µM]	i	?
COCCN1CCCCCC(O)c2cc(C(=O)N3CC=C(c4ccccc4)CC3)ccc21 (stereo not drawn)	?	i	2%	i	?
COC1CCN(CC2CCCCCN2C(=O)Nc2ccc3c(c2)OCCO3)CC1 (stereo not drawn)	-3%	-6%	0%	18µM*	2%
O=C(NCc1cccnc1)c1ccc2oc(-c3ccc(C(F)(F)F)cc3)nc2c1	?	i	?	i	11µM*
Cc1ccc(Nc2ccnc(N3CCCC(C(=O)NCC(F)F)C3)n2)cc1 (stereo not drawn)	40µM*	i	.	.	45µM*

Screens (PubChem)
